Drawing on PubChem BioAssay (NCI), this text covers growth inhibition for 20 molecules.

A short description of test [1]: NCI Yeast Anticancer Drug Screen. Data for the rad50 strain (AID 155).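 Also: 0% = growth of vehicle-only cultures of the same strain.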 The settings on record: S. cerevisiae rad50 strain growth inhibition; at 50.0 µM; stronger effect = higher value. Put shortly:
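Vehicle-treated cultures provide the reference for the growth inhibition reported for compound-exposed, repair-deficient yeast.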

Test [2] can be described thus: NCI Yeast Anticancer Drug Screen. Data for the mec2-1 strain (AID 157). The settings on record: S. cerevisiae mec2-1 strain, at 50.0 µM, stronger effect = higher value. Put shortly: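 Mutant yeast (mec2-1) grown with compound; growth inhibition relative to vehicle control reported.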
Test [3] in a line: NCI Yeast Anticancer Drug Screen. Data for the sgs1 mgt1 strain (AID 161).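 Also: 0% = growth of cultures given vehicle only.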 The settings on record: S. cerevisiae sgs1 mgt1 strain, at 50.0 µM, stronger effect = higher value. Put shortly:
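Growth of a repair-deficient yeast mutant was monitored after compound treatment and expressed as inhibition relative to vehicle-treated cultures.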

Test [4] can be described thus: NCI Yeast Anticancer Drug Screen. Data for the cln2 rad14 strain (AID 165).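 Also: 0% = growth equal to vehicle treated cultures.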 The settings on record: S. cerevisiae cln2 rad14 strain, at 50.0 µM, stronger effect = higher value. The procedure, abridged:
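Readout is yeast growth inhibition versus vehicle-treated controls, using a strain with cln2 and rad14 alterations exposed to compound.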

Test [5] is described as follows: NCI Yeast Anticancer Drug Screen. Data for the bub3 strain (AID 167). The settings on record: S. cerevisiae bub3 mutant strain, at 50.0 µM, stronger effect = higher value. Put shortly:
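Mutant yeast screening strain plus compound; vehicle-treated cultures serve as the 0% inhibition reference.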

Test [6] in a line: NCI Yeast Anticancer Drug Screen. Data for the mlh1 rad18 strain (AID 175). To be noted: S. cerevisiae mlh1 rad18 strain growth inhibition; at 50.0 µM; stronger effect = higher value. Put shortly: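 Genetically defined yeast (DNA repair-deficient) exposed to compounds; growth inhibition determined relative to vehicle.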

Molecules are shown by their SMILES. About 79,000 compounds went through this panel and 15% of them were active in at least one assay; those are over-represented in the sample as a whole. A number with no mark means an inactive call. Calls of active or inactive are those of the source. Rule as the data show it: active = growth inhibition above about 70%; inactive = the rest.

Take `Nc1nc2nc(Br)[nH]c2c(=O)[nH]1`: the growth inhibition in test [1] was -5.5%; in test [2], -7.9%; in test [3] it was -29.3%; in test [4], -17.2%; in test [5], -14.2%; in test [6], -33.9%.

`N/N=C1/C(=O)N(c2ccc(S(N)(=O)=O)cc2)C(=O)C1C(=O)Nc1ccc(S(N)(=O)=O)cc1` (stereo not given): the growth inhibition in test [1] is -4%; in test [2], 15.6%; in test [3], -0.9%; in test [4], 30.6%; in test [5], 0.25%; in test [6] it was 12.1%.

For `c1ccc2c(c1)N=C(c1ccc3ccccc3c1)CC(c1cccc3ccccc13)S2` (stereo not given), the growth inhibition in test [1] was 13.2%; in test [2] it was 5.25%; in test [3] it was -33.1%; in test [4] it was 33.1%; in test [5], 19.3%; in test [6], -3.15%.

For the molecule `CC1=C(C(=O)NCc2ccccc2)C(c2ccccc2C)C(C(=O)NCc2ccccc2)=C(C)N1`, the growth inhibition in test [1] is 52.1%; in test [2], 26%; in test [3], 31.6%; in test [4] it was -10.9%; in test [5], 36%; in test [6], 25.4%.

With `CN(C=O)c1ccc2c(c1)C(=O)c1ccccc1-2`, the growth inhibition is 11.7% in test [1]; 2.1% in test [2]; 0.1% in test [3]; 4.2% in test [4]; -0.3% in test [5]; 9.55% in test [6].

As for `CC(=O)NC(CCCNC(=O)OCc1ccccc1)C(=O)NCc1ccccc1` (stereo not given), the growth inhibition in test [1] is -9.1%; in test [2], -20.9%; in test [3], -30%; in test [4], -1.35%; in test [5], -16.9%; in test [6], -36%.

As for `O=C1NC(=O)C2(CC3CCCCC3CC2c2ccccc2)N1` (stereo not given), the growth inhibition was 17.1% in test [1]; 13.3% in test [2]; 12.8% in test [3]; 3.1% in test [4]; 10.3% in test [5]; 10.9% in test [6].

In the case of `OCc1ccc(F)cc1`, the growth inhibition in test [1] is -6.35%; in test [2] it was -14.6%; in test [3] it was -7.5%; in test [4] it was 3.25%; in test [5], -10.8%; in test [6], 3.45%.

With `COc1ccc2nccc(N)c2c1`, the growth inhibition was 31.9% in test [1]; -7.95% in test [2]; 15.1% in test [3]; 11.5% in test [4]; -8.05% in test [5]; 20.9% in test [6].

Turning to `CCC(=O)N(C)[C@@H]1Oc2ccc(O)cc2[C@]1(C)c1cc(O)ccc1O`, the growth inhibition is 0.35% in test [1]; 2.25% in test [2]; 14.8% in test [3]; 19.9% in test [4]; 6.7% in test [5]; 9.95% in test [6].

In the case of `N#C/C(=C\c1ccccc1)c1cccc(Br)c1`, the growth inhibition in test [1] is 3.9%; in test [2], -6.1%; in test [3] it was 17.4%; in test [4], -22.9%; in test [5], 48.1%; in test [6], -1%.

On to `CCOC(=O)C(CC[C@@H]1N[C@H](C(N)=O)Cc2c1[nH]c1ccccc21)C(=O)OCC`, for which the growth inhibition in test [1] was 8.5%; in test [2] it was -9.85%; in test [3], 5.3%; in test [4], 7.55%; in test [5] it was 7.9%; in test [6] it was -13.7%.

Regarding `O=[N+]([O-])c1cccc(/C=[N+](\[O-])c2ccccc2)c1`, the growth inhibition in test [1] is -3.45%; in test [2] it was 8.2%; in test [3] it was 13%; in test [4], -38.6%; in test [5], -16.9%; in test [6], 0.6%.

Turning to `COc1ccc(CC(NC(=O)OCc2ccccc2)C(=O)NC2C(CO)OC(n3cnc4c(N)ncnc43)C2O)cc1` (stereo not given), the growth inhibition in test [1] is 25.8%; in test [2], -6%; in test [3] it was 10.2%; in test [4], 2.15%; in test [5], -0.75%; in test [6] it was -1.75%.

As to `CC1(c2ccc(Cl)cc2)NC(=O)NC1=O` (stereo not given), the growth inhibition in test [1] is -27.3%; in test [2], 3.1%; in test [3] it was -7.65%; in test [4], -29.5%; in test [5], 9.85%; in test [6], -20.1%.

Take `CCCCCCC(=O)O`: the growth inhibition in test [1] is 0.75%; in test [2], -16.4%; in test [3], -4.85%; in test [4], -30.3%; in test [5], -0.1%; in test [6] it was 9.9%.

With `CCOC(=O)C1=C(NC(C)(C)C)OCC1=O`, the growth inhibition was -10.7% in test [1]; -17.9% in test [2]; -2.2% in test [3]; 3.1% in test [4]; -16.6% in test [5]; 16.1% in test [6].

For `CCN(CC)CCc1c2c(nc3ccccc13)C(=O)c1cccnc1C2=O`, the growth inhibition in test [1] was 84.3% (active); in test [2], 66.3%; in test [3] it was 84% (active); in test [4], 74.4% (active); in test [5], 79.2% (active); in test [6], -21.5%.

Regarding `Cc1c(C)c2cc3c(=O)c(CCl)coc3c(C)c2oc1=O`, the growth inhibition was 22.4% in test [1]; 1.15% in test [2]; 16% in test [3]; 15.6% in test [4]; -7.15% in test [5]; -5.95% in test [6].

For `CN(C)NC(=O)/C=C\C(=O)O`, the growth inhibition in test [1] is -12.6%; in test [2] it was -17.4%; in test [3], -9.8%; in test [4], -6.9%; in test [5], -7.45%; in test [6] it was -3.2%.
